# Source: PubChem BioAssay (NCATS)
# Records with an inconclusive call do not appear. The source made the active and inactive calls. Calls come from the whole dose curve; as a rule, active = well fitted cell-killing curve with a large enough effect; inconclusive = small, poorly fitted or top-dose-only effect; inactive = flat fitted curve, though single readings scatter.
# Assay: Cell Viability - LYMP2-025 (AID 976);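 note: cells exposed to compound for 24 h at 37 °C; plate controls were DMSO only for no effect and tetraoctylammonium bromide control for full effect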
# Conditions: LYMP2-025 lymphoblastoid cell viability; series mostly up to 92.2 µM; activity change, negative = cytotoxicity: at the top concentration
# Excerpt: NIH Chemical Genomics Center [NCGC]
# NIH Molecular Libraries Screening Centers Network [MLSCN]
# National Institutes of Environmental Health Sciences [NIEHS]
# National Toxicology Program [NTP]
# We have developed a 1536-well cell-based assay for quantitative high throughput screening (qHTS) against a number of cell lines to determine in vitro cytotoxicity of small molecules. This particular assay uses a human lymphoblastoid cell line (LYMP2-025) purchased from Coriell Institute for Medical Research.
# NCGC Assay Protocol Summary:
# The CellTiter-Glo luminescent cell viability assay (Promega) is a homogeneous method to measure the number of viable cells in culture. The end point readout of this assay is based on quantitation of intracellular ATP, an indicator of metabolic activity, using the luciferase reaction. Luciferase catalyzes the oxidation of beetle Luciferin to oxyluciferin and light in the presence of ATP. The luminescent signal is proportional to amount of ATP present.
# Using the CellTiter-Glo luminescent cell viability assay, the amount of cellular ATP was measured in the lymphoblastoid cell line with complete culture medium following compound treatment for 24 hours. The assay was performed in opaque white Kalypsys 1536-well plates. In the screen, tetraoctylammonium bromide was used as positive control. Library compounds were measured for their ability to cause acute toxicity in the cell line, as reflected by a decrease in intracellular ATP levels, in a concentration-dependent manner. […] AC50 values were determined from concentration-response data modeled with the standard Hill equation.
# qHTS protocol for CellTiter Glo lymphoblastoid cellular assay
# [Step] [Parameter] [Value] [Description]
# 1. Reagent; 5 uL; 2500 lymphoblastoid cells/well
# 2. Time; 5 hr; 37 C incubation
# 4. Controls; 23 nL; Tetraoctylammonium bromide 6.4pM to 92 uM
# 5. Time; 24 hr; 37 C incubation
# 6. Reagent; 5 uL; CellTiter Glo reagent
# 7. Time; 30 min; Room Temperature
# 8. Detection; Luminescence; Viewlux plate reader
# Keywords: cell viability, cytotoxicity, lymphoblastoid cell line, luminescence, NTPHTS, NTPHTS_NCGC, NIEHS, DSSTox, MLSMR, MLSCN, NIH Roadmap, qHTS, NCGC
row,Structure (SMILES),"activity change, negative = cytotoxicity"
1,Cc1ccc(C)o1,-5.21% (inactive)
2,CNc1ccc([N+](=O)[O-])cc1,1.75% (inactive)
3,C=C(C)C(=O)OCCCCCCCCCC,-9.25% (inactive)
4,CC(C)=CCl,-10.9% (inactive)
5,NC(=O)CCCCC(N)=O,-21.6% (inactive)
6,O=C(O)CNC(=O)c1ccc([N+](=O)[O-])cc1,2.3% (inactive)
7,C=CCCCC,-4.94% (inactive)
8,CCCCCCO,-5.83% (inactive)
9,CSCCC=O,9.37% (inactive)
10,Cc1ccc(C(C)(C)C)cc1,-2.93% (inactive)
11,CCC(O)C(C)(C)C (stereo not given),-11.1% (inactive)
12,CCCCCNCCCCC,-8.62% (inactive)
13,Cc1ccccc1C(=O)O,-4.23% (inactive)
14,Nc1cc(Cl)c(N)c(Cl)c1,-19.7% (inactive)
15,ON=C1CCCCC1,-6.16% (inactive)
16,CC1CCC2CC1C2(C)C (stereo not given),-12.9% (inactive)
17,O=CNc1ccccc1,-8.28% (inactive)
18,CC(=O)c1ccc([N+](=O)[O-])cc1,-10.2% (inactive)
19,Nc1ccc([N+](=O)[O-])c(N)c1,3.07% (inactive)
20,CNC(=O)c1ccccc1,2.75% (inactive)

row,Structure (SMILES),"activity change, negative = cytotoxicity"
1,Cc1cc([N+](=O)[O-])ccc1N,-10.3% (inactive)
2,Cc1cccc(Br)c1,-2.91% (inactive)
3,COCCOC(=O)c1ccccc1C(=O)OCCOC,-10.8% (inactive)
4,O=C(O)c1ccc(C(=O)O)cc1,-8.65% (inactive)
5,O=[N+]([O-])c1ccc(Cl)cc1Cl,-17.8% (inactive)
6,C=CCOC(=O)CCCCCCCC,5.01% (inactive)
7,Nc1cccc2c(=O)[nH][nH]c(=O)c12,-9.16% (inactive)
8,Cc1cccc(C(=O)O)c1[N+](=O)[O-],-14% (inactive)
9,O=C(O)c1ccc(Cl)cc1Cl,0.461% (inactive)
10,O=C(O)c1cccc([N+](=O)[O-])c1,-10.6% (inactive)
11,C=C(C)C(=O)OCCCCCC,-12.9% (inactive)
12,CC(C)CCOC(=O)/C=C/c1ccccc1,-0.716% (inactive)
13,Cc1ccc(C)c(O)c1,-5.34% (inactive)
14,Cc1cscn1,-1.9% (inactive)
15,Cc1ccc2cccnc2c1,-11.1% (inactive)
16,CCN(CC)c1cccc(O)c1,-28.4% (inactive)
17,CC(C)N(C)C,-14.3% (inactive)
18,CCCCCCCCN,0.189% (inactive)
19,CN(C)CCCCl,-21.5% (inactive)
20,BrC(Br)C(Br)Br,1.14% (inactive)
